# ChEMBL document CHEMBL1961873, “Compounds: GSK PKIS; Assays: Nanosyn kinase panel” (2012)
# Experiments:
# [1] = molecular target: T1, Aurora kinase A (Homo sapiens) (UniProt O14965); settings: at 1 µM;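 note: values are mean percent inhibition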
# T1 sequence (whole entry): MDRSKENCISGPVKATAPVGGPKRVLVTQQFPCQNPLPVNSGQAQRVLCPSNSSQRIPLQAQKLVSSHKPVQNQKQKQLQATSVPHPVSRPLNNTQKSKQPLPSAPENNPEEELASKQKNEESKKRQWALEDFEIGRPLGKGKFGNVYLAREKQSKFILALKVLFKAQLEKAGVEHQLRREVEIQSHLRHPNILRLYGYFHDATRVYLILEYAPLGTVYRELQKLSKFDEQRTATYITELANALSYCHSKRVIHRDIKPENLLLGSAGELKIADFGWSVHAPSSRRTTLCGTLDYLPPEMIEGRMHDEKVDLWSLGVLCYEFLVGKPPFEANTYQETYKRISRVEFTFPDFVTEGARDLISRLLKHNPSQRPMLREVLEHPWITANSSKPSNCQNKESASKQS
# [2] = molecular target: Aurora kinase B (Homo sapiens) (UniProt Q96GD4); settings: at 0.1 µM
# [3] = molecular target: Aurora kinase B (Homo sapiens) (UniProt Q96GD4); settings: at 1 µM
# [4] = molecular target: T2, Aurora kinase C (Homo sapiens) (UniProt Q9UQB9); settings: at 0.1 µM
# T2 sequence (whole entry): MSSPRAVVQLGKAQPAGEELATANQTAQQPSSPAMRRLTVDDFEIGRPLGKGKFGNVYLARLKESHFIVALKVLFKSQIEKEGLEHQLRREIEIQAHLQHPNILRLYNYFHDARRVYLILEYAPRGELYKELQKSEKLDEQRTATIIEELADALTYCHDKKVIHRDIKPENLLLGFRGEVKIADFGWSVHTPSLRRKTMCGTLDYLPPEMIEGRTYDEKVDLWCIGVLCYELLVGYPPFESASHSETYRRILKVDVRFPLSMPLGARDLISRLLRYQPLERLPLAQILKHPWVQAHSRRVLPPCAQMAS
# [5] = molecular target: T2, Aurora kinase C (Homo sapiens); settings: at 1 µM
# [6] = molecular target: Serine/threonine-protein kinase 10 (Homo sapiens) (UniProt O94804); settings: at 0.1 µM
# [7] = molecular target: Serine/threonine-protein kinase 10 (Homo sapiens) (UniProt O94804); settings: at 1 µM
# [8] = molecular target: T3, Mitogen-activated protein kinase kinase kinase kinase 2 (Homo sapiens) (UniProt Q12851); settings: at 0.1 µM
# T3 sequence (whole entry): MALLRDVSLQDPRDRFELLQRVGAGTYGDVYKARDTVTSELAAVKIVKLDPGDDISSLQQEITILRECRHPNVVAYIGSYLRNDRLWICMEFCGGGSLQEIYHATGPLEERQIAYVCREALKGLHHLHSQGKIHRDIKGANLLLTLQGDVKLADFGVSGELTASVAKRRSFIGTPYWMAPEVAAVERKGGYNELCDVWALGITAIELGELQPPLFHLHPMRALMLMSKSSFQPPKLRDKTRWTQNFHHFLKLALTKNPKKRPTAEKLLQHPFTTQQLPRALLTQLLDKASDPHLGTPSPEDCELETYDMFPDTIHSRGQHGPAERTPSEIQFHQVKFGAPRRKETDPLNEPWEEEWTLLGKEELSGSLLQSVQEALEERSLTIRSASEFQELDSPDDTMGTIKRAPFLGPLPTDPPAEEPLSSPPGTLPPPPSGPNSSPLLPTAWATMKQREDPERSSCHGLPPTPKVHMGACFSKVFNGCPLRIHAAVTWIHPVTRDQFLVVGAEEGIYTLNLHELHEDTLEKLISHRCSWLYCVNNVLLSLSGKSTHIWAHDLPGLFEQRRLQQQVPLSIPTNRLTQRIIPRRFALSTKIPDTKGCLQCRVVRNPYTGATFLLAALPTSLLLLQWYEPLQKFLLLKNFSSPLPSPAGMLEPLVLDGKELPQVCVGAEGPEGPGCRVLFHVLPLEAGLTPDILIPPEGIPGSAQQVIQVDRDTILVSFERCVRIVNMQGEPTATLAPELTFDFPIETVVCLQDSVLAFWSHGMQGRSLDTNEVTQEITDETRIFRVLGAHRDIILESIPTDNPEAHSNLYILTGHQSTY
# [9] = molecular target: T3, Mitogen-activated protein kinase kinase kinase kinase 2 (Homo sapiens); settings: at 1 µM
# [10] = molecular target: Mitogen-activated protein kinase kinase kinase kinase 4 (Homo sapiens) (UniProt O95819); settings: at 0.1 µM
# Chain of Mitogen-activated protein kinase kinase kinase kinase 4 (Homo sapiens) (O95819 2-1239 limits assumed): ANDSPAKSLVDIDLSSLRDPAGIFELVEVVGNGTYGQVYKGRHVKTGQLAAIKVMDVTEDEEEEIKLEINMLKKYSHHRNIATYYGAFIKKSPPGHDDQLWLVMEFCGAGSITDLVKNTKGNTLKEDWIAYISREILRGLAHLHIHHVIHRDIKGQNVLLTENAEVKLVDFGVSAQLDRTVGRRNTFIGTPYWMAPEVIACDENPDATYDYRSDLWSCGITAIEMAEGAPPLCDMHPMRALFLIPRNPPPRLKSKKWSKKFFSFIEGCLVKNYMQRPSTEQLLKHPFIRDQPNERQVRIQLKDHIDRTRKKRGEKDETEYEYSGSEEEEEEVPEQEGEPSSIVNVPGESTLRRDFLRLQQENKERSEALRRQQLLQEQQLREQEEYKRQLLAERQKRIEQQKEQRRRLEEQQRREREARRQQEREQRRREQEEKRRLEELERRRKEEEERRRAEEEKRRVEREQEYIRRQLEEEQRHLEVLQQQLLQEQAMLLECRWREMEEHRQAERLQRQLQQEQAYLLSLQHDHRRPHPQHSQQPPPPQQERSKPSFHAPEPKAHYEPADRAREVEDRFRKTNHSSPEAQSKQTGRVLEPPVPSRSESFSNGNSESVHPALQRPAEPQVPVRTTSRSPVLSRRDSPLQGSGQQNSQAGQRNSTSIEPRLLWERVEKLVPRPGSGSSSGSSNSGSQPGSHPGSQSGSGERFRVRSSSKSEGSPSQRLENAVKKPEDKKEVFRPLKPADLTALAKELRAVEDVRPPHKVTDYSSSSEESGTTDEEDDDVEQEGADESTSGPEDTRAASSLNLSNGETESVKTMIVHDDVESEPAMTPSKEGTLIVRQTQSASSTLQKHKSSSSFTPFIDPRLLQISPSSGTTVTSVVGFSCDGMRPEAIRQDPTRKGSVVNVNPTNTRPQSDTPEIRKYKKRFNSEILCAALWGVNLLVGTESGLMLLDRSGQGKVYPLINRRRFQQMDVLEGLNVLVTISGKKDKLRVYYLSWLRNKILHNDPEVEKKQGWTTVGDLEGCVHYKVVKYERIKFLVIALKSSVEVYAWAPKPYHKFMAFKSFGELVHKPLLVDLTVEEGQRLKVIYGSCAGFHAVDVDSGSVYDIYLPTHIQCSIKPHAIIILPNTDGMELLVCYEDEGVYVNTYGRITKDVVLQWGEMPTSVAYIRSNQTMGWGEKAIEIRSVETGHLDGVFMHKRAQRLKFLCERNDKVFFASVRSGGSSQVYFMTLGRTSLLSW
# Chain of Serine/threonine-protein kinase 10 (Homo sapiens) (O94804 whole entry, looked up): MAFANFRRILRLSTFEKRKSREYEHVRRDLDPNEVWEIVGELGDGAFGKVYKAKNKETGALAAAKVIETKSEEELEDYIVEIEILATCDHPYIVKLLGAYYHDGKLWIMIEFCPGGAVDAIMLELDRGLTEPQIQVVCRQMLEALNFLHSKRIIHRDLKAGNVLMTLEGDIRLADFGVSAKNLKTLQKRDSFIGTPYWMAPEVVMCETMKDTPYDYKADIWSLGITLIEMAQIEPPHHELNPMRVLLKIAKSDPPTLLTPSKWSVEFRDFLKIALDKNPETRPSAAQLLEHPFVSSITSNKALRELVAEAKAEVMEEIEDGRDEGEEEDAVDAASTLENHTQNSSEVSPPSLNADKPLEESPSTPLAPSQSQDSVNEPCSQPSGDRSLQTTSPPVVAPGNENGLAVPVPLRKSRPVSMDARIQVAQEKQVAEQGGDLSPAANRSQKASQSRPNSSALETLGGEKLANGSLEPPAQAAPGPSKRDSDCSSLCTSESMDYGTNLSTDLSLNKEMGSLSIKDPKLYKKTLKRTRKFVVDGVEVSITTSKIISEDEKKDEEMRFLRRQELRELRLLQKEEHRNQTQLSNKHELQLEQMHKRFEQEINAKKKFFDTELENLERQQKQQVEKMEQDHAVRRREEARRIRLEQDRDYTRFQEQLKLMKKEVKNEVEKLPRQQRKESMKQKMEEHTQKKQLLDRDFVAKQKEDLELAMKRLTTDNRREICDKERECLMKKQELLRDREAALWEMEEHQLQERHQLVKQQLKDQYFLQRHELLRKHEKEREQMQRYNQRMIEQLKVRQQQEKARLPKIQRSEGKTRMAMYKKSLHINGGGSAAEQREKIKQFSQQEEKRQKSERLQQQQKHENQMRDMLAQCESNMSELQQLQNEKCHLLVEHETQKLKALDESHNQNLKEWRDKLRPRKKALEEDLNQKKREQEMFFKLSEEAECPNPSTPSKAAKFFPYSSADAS
# Chain of Aurora kinase B (Homo sapiens) (Q96GD4 whole entry): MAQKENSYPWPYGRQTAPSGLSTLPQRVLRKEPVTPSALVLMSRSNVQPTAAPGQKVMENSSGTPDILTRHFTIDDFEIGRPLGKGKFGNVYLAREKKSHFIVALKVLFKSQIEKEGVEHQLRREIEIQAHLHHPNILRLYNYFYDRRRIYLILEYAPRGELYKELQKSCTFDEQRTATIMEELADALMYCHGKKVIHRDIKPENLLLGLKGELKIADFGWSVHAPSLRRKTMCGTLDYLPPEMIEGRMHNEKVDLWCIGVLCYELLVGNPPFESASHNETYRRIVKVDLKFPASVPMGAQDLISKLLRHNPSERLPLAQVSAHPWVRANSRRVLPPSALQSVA
SMILES,inhibition [1] [%],inhibition [2] [%],inhibition [3] [%],inhibition [4] [%],inhibition [5] [%],inhibition [6] [%],inhibition [7] [%],inhibition [8] [%],inhibition [9] [%],inhibition [10] [%]
O=C1NC(=O)C(c2ccccc2Cl)=C1Nc1cccc(O)c1,11.6,2.88,7.74,1.84,7.14,8.75,49.3,1.12,2.09,3.71
CCc1cccc(NC(=O)Nc2ccc(Oc3ccc4nc(NC(=O)OC)[nH]c4c3)cc2)c1,8.38,7.89,15.6,10.3,37.5,46.8,57.8,1.82,5.21,1.49
CC1=C(C(=O)Nc2ccc3[nH]ncc3c2)C(c2ccc(Cl)c(Cl)c2)CC(=O)N1 (stereo not given),70.2,1.32,19.5,3.19,28.2,3.78,5.17,-1.16,1.61,2.18
COc1ccc2cc(-c3c(-c4ccncc4)nc(-c4ccc([S+](C)[O-])cc4)n3C)ccc2c1 (stereo not given),9.25,4.15,11,2.18,15.4,36,78.4,0.6,0.64,2.59
NS(=O)(=O)c1cccc(-c2ccc3c(NC(=O)C4CC4)n[nH]c3c2)c1,14.4,1.82,1.24,-1.44,2.43,1.33,7.09,2.11,7.37,1.63
Nc1nc(-c2ccc3c(c2)C(=Cc2cc(Br)c(O)c(Br)c2)C(=O)N3)cs1,29.2,1.57,6.47,-0.77,9.45,2.74,6.29,1.39,5.61,24.6
CCn1c(-c2nonc2N)nc2ccncc21,6.98,0.79,3.04,0.9,6.04,2.02,4.14,1.41,3.01,2.18
COc1cc2ncn(-c3cc(OCc4ccccc4C(F)(F)F)c(C(N)=O)s3)c2cc1OC,13.7,3.06,26.6,4.2,35.9,76,88.3,4.53,18.1,5.97
CC(=O)Nc1cccc(C#Cc2cncnc2Nc2ccc(OCc3cccc(F)c3)c(Cl)c2)n1,2.65,3.23,1.96,3.46,-5.73,4.04,14.4,2.81,2.04,-0.3
CS(=O)(=O)CCNCc1ccc(-c2ccc3ncnc(Nc4ccc(OCc5ccccc5)c(Cl)c4)c3c2)o1,1.2,2.22,10.4,1.18,7.9,1.97,8.82,3.3,7.74,2.21
NC(=O)c1ccc(-c2nc(-c3ccccn3)c(-c3ccc4c(c3)OCO4)[nH]2)cc1,3.93,4.83,4.45,1.68,-2.72,6.27,3.54,0.64,2.35,1.99
N#Cc1c(NC(=O)c2cccc3ccccc23)sc2c1CCCC2,5.29,1.03,3.57,1.03,2.63,3.84,5.96,1.92,4.41,3.89
COc1cc2ncn(-c3cc(O[C@@H](C)c4ccccc4Cl)c(C(N)=O)s3)c2cc1OC,18.1,8.64,38.8,8,49.3,54,79.5,6.14,20.2,5.91
NCc1ccc(-c2nc(-c3ccc(Cl)c(O)c3)c(-c3ccncc3)[nH]2)cc1,9.73,1.17,6.56,1.89,5.03,1.42,23.7,3.14,4.41,4.02
CS(=O)(=O)CCNCc1nc(-c2ccc3ncnc(Nc4ccc(F)c(Cl)c4)c3c2)cs1,9.04,3.41,6.36,2.51,-0.59,5.44,27.7,1.34,2.52,3.38
COc1cc2ncn(-c3cc(OCc4ccccc4Cl)c(C(N)=O)s3)c2cc1OC,23.5,4.78,29.9,2.35,40.5,67.3,99,7,30.8,13.9
CC1=C(C(=O)Nc2ccc3[nH]ncc3c2)C(c2ccc(F)cc2)NC(=O)N1 (stereo not given),62.7,3.96,18.5,2.09,26.9,1.26,5.18,1.97,3.21,7.49

SMILES,inhibition [1] [%],inhibition [2] [%],inhibition [3] [%],inhibition [4] [%],inhibition [5] [%],inhibition [6] [%],inhibition [7] [%],inhibition [8] [%],inhibition [9] [%],inhibition [10] [%]
CCn1c(-c2nonc2N)nc2cncc(C(=O)N3CC[C@H](N)C3)c21,3.21,2.84,6.38,1.58,-2.29,4.37,12,0.43,2.34,5.42
COc1cc2c(cc1Nc1nc(N3CCc4ccccc43)c3cc[nH]c3n1)N(C(=O)CN(C)C)CC2,2.61,0.77,3.08,0.6,8.2,1.91,1.24,0.88,3.15,1.37
COc1ccc(-c2nn3ncccc3c2-c2ccnc(Nc3ccc(Cl)c(C(F)(F)F)c3)n2)cc1,6.68,4.71,2.65,0.61,-3.91,4.44,10.5,0.35,0.58,3.81
CCCN1CCC(Oc2cc(Nc3nc(Nc4cccc(F)c4C(N)=O)c4cc[nH]c4n3)c(OC)cc2Cl)CC1,5.9,3.16,6.47,2.93,-1.8,-0.06,7.28,1.26,9.17,-0.01
CC1=C(C(=O)Nc2ccc3[nH]ncc3c2)C(c2ccc3ccccc3c2)CC(=O)N1 (stereo not given),70.6,4.02,22,3.09,32.8,2.65,2.84,1.47,3.14,2.51
Cc1cccc(-c2n[nH]cc2-c2ccc3ncccc3n2)n1,2.37,-1.18,4.2,0.3,-2.95,3.36,7.9,1.72,0.72,5.33
Cc1nnc(-c2ccc(C)c(-c3ccc(C(=O)Nc4cccc(C#N)c4)cc3)c2)o1,5.96,2.83,4.74,1.31,-2.81,4.18,5.45,-0.38,2.09,5.31
O=C1Nc2ccc(C(=O)c3ccco3)cc2C1=Cc1cc(Cl)c(O)c(Cl)c1,67.3,3.22,13.3,3.45,36.7,4.59,15.1,1.22,7.56,27.5
Nc1ncnc2occ(-c3ccc(NC(=O)Nc4cccc(C(F)(F)F)c4)cc3)c12,60.4,30.7,66.7,42.5,88.8,26.4,67.9,28.7,59.2,2.65
Fc1cccc(COc2ccc(Nc3ncnc4cc(-c5ccc[nH]5)sc34)cc2Cl)c1,7.53,0.54,13.2,-2.76,-2.08,2.11,11.9,0.55,4.58,5.64
CS(=O)(=O)Nc1ccc(N/C=C2\C(=O)Nc3ccccc32)cc1,47.6,7.77,43,6.66,61.1,-2.57,0.71,2.65,18.6,18.1
CCn1c(-c2nonc2N)nc2c(C#CC(C)(C)O)nc(CN3CCCC3)cc21,3.35,0.07,4.15,0.15,23.3,-1.82,1.24,1.94,1.87,1.68
COc1cc(C)c(NC(=O)CN(C)C)cc1Nc1nc(Nc2cccc(F)c2C(N)=O)c2cc[nH]c2n1,13.5,-2.09,6.07,-0.55,12.3,2.47,3.17,9.71,43.9,4.26
COC(=O)Nc1nc2cc(Oc3ccc(NC(=O)Nc4cccc(C(=O)O)c4)cc3)ccc2[nH]1,12.8,-1.26,9.37,0.03,37.7,0.65,7.1,0.68,1.11,0.99
COc1ccc(-c2coc3ncnc(N)c23)cc1,7.06,3.4,8.81,1.56,15.3,3.11,8.06,1.83,6.08,4.43
CS(=O)(=O)CCNCc1ccc(-c2ccc3ncnc(Nc4ccc(OCc5cccc(F)c5)c(C(F)(F)F)c4)c3c2)o1,2.73,2.77,-1.87,0.77,-1.89,3.11,7.45,1.28,2.47,3.22
